# Data taken from PubChem BioAssay (Tox21).
# Values without a mark were called inactive. Records with an inconclusive call do not appear. Where a call stands in place of a potency, no number is given. The source made the active and inactive calls. Calls follow the shape of the dose curve; as a rule, active = well fitted curve in the direction sought with a large enough effect in the repeat runs; inconclusive = weak or mixed curves; inactive = no such curve, though single readings can be large; an effect the other way counts as inactive or inconclusive.
# Columns and labels:
# [1] = qHTS RealTime-Glo MT Cell Viability Assay in HepG2 cells - 40 hour (AID 1224870); also: nearly all actives have a fitted effect of over 50% in size
# In short: (§1)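 HepG2 cells (600/well) mixed with RealTime-Glo MT reagent, settled 5 h at 37 C/5% CO2 before compound addition. Nonlytic NanoLuc luminescence from viable-cell prosubstrate reduction read repeatedly during 40 h treatment at 37 C.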
# [2] = A CellTox Green Cytotoxicity Assay to monitor cytotoxicity in HEK293 cells - 40 hour (AID 1224871); also: nearly all actives have a fitted effect of over 45% in size; also: potency is read from the fitted curve at half-maximal effect
# In short: (§2)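 Cytotoxicity was tracked continuously in HEK293 cells by a DNA-binding dye excluded from viable cells. Compounds were transferred in DMSO 5 h after seeding; fluorescence was recorded at intervals up to 40 h.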
# [3] = qHTS RealTime-Glo MT Cell Viability Assay in HEK293 cells - 16 hour (AID 1224872); also: nearly all actives have a fitted effect of over 50% in size; also: potency is read from the fitted curve at half-maximal effect
# In short: (§3)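 Tox21 10K qHTS, HEK293, 600 cells/well, RealTime-Glo reagent co-dispensed with cells; 5 h preincubation, compound by pintool, 37 C, luminescence at 0–40 h.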
# [4] = qHTS RealTime-Glo MT Cell Viability Assay in HepG2 cells - 8 hour (AID 1224873); also: nearly all actives have a fitted effect of over 55% in size
# In short: as §1
# [5] = qHTS RealTime-Glo MT Cell Viability Assay in HEK293 cells - 40 hour (AID 1224874); conditions: RealTime-Glo luminescence; max response: hits give low values; also: nearly all actives have a fitted effect of over 50% in size; also: potency is read from the fitted curve at half-maximal effect
# In short: (§4)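 Nonlytic bioluminescent viability monitoring. HEK293 at 600 cells/well with reagent; 5 h settle; compound transfer by pintool; plates held at 37 C and read at set time points.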
# [6] = A CellTox Green Cytotoxicity Assay to monitor cytotoxicity in HEK293 cells - 24 hour (AID 1224875); also: nearly all actives have a fitted effect of over 45% in size; also: potency is read from the fitted curve at half-maximal effect
# In short: as §2
# [7] = A CellTox Green Cytotoxicity Assay to monitor cytotoxicity in HepG2 cells - 16 hour (AID 1224876); also: nearly all actives have a fitted effect of over 45% in size; also: potency is read from the fitted curve at half-maximal effect
# In short: (§5)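 Real-time, homogeneous cytotoxicity readout: dead-cell DNA staining by CellTox Green in HepG2 monolayers, fluorescence measured at timed intervals up to 40 h of continuous compound exposure.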
# [8] = qHTS RealTime-Glo MT Cell Viability Assay in HepG2 cells - 32 hour (AID 1224877); also: nearly all actives have a fitted effect of over 55% in size
# In short: (§6)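 Cells + NanoLuc/prosubstrate dispensed (600 cells/well) → 5 h at 37 C/5% CO2 → compounds in DMSO transferred → 40 h incubation at 37 C, luminescence read at 0, 8, 16, 24, 32, 40 h.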
# [9] = A CellTox Green Cytotoxicity Assay to monitor cytotoxicity in HepG2 cells - 24 hour (AID 1224878); also: nearly all actives have a fitted effect of over 45% in size; also: potency is read from the fitted curve at half-maximal effect
# In short: as §5
# [10] = A CellTox Green Cytotoxicity Assay to monitor cytotoxicity in HepG2 cells - 40 hour (AID 1224879); also: nearly all actives have a fitted effect of over 40% in size; also: potency is read from the fitted curve at half-maximal effect
# In short: as §5
# [11] = qHTS RealTime-Glo MT Cell Viability Assay in HEK293 cells - 0 hour (AID 1224880); also: nearly all actives have a fitted effect of over 45% in size; also: potency is read from the fitted curve at half-maximal effect
# In short: as §4
# [12] = A CellTox Green Cytotoxicity Assay to monitor cytotoxicity in HEK293 cells - 32 hour (AID 1224881); also: nearly all actives have a fitted effect of over 40% in size; also: potency is read from the fitted curve at half-maximal effect
# In short: as §2
# [13] = A CellTox Green Cytotoxicity Assay to monitor cytotoxicity in HepG2 cells - 0 hour (AID 1224882); also: nearly all actives have a fitted effect of over 35% in size; also: potency is read from the fitted curve at half-maximal effect
# In short: as §5
# [14] = A CellTox Green Cytotoxicity Assay to monitor cytotoxicity in HepG2 cells - 32 hour (AID 1224883); also: nearly all actives have a fitted effect of over 50% in size; also: potency is read from the fitted curve at half-maximal effect
# In short: as §5
# [15] = A CellTox Green Cytotoxicity Assay to monitor cytotoxicity in HEK293 cells - 8 hour (AID 1224884); also: nearly all actives have a fitted effect of over 35% in size; also: potency is read from the fitted curve at half-maximal effect
# In short: as §2
# [16] = qHTS RealTime-Glo MT Cell Viability Assay in HepG2 cells - 16 hour (AID 1224885); also: nearly all actives have a fitted effect of over 50% in size
# In short: as §6
# [17] = qHTS RealTime-Glo MT Cell Viability Assay in HEK293 cells - 24 hour (AID 1224886); also: nearly all actives have a fitted effect of over 50% in size; also: potency is read from the fitted curve at half-maximal effect
# In short: as §3
# [18] = qHTS RealTime-Glo MT Cell Viability Assay in HEK293 cells - 8 hour (AID 1224887); also: nearly all actives have a fitted effect of over 50% in size; also: potency is read from the fitted curve at half-maximal effect
# In short: as §4
# [19] = A CellTox Green Cytotoxicity Assay to monitor cytotoxicity in HEK293 cells - 16 hour (AID 1224888); also: nearly all actives have a fitted effect of over 35% in size; also: potency is read from the fitted curve at half-maximal effect
# In short: as §2
# [20] = qHTS RealTime-Glo MT Cell Viability Assay in HepG2 cells - 0 hour (AID 1224889); also: nearly all actives have a fitted effect of over 50% in size; also: potency is read from the fitted curve at half-maximal effect
# In short: as §6
structure (smiles),measurement,setting,value
CCCCCCCCCCCCCCCCN,Potency,[1],inactive
same,Potency,[2],12 µM (active)
same,Potency,[3],inactive
same,outcome,[4],inactive
same,max response,[5],11.5%
same,Potency,[6],10.7 µM (active)
same,Potency,[7],23.9 µM (active)
same,Potency,[8],inactive
same,Potency,[9],21.3 µM (active)
same,Potency,[10],23.9 µM (active)
same,Potency,[11],inactive
same,Potency,[12],16.9 µM (active)
same,Potency,[13],21.3 µM (active)
same,Potency,[14],23.9 µM (active)
same,Potency,[15],19 µM (active)
same,outcome,[16],inactive
same,Potency,[17],inactive
same,Potency,[18],inactive
same,Potency,[19],19 µM (active)
same,Potency,[20],inactive
CC(C(=O)O)c1ccc(/C=C2\CCCCC2=O)cc1 (stereo not drawn),Potency,[1],inactive
same,Potency,[2],inactive
same,Potency,[3],inactive
same,outcome,[4],inactive
same,max response,[5],21%
same,Potency,[6],inactive
same,Potency,[7],inactive
same,Potency,[8],inactive
same,Potency,[9],inactive
same,Potency,[10],inactive
same,Potency,[11],inactive
same,Potency,[12],inactive
same,Potency,[13],inactive
same,Potency,[14],inactive
same,Potency,[15],inactive
same,outcome,[16],inactive
same,Potency,[17],inactive
same,Potency,[18],inactive
same,Potency,[19],inactive
same,Potency,[20],inactive
Cc1cc(N)n(-c2ccccc2)n1,Potency,[1],inactive
same,Potency,[2],inactive
same,Potency,[3],inactive
same,outcome,[4],inactive
same,max response,[5],-5.72%
same,Potency,[6],inactive
same,Potency,[7],inactive
same,Potency,[8],inactive
same,Potency,[9],inactive
same,Potency,[10],inactive
same,Potency,[11],inactive
same,Potency,[12],inactive
same,Potency,[13],inactive
same,Potency,[14],inactive
same,Potency,[15],inactive
same,outcome,[16],inactive
same,Potency,[17],inactive
same,Potency,[18],inactive
same,Potency,[19],inactive
same,Potency,[20],inactive
O=C(O)c1ccccc1-n1cc(C(=O)O)c(=O)c2cc(Nc3c(F)cc(F)cc3Cl)c(Cl)cc21,Potency,[1],inactive
same,Potency,[2],inactive
same,Potency,[3],inactive
same,outcome,[4],inactive
same,max response,[5],0.656%
same,Potency,[6],inactive
same,Potency,[7],inactive
same,Potency,[8],inactive
same,Potency,[9],inactive
same,Potency,[10],inactive
same,Potency,[11],inactive
same,Potency,[12],inactive
same,Potency,[13],inactive
same,Potency,[14],inactive
same,Potency,[15],inactive
same,outcome,[16],inactive
same,Potency,[17],inactive
same,Potency,[18],inactive
same,Potency,[19],inactive
same,Potency,[20],inactive
COc1cc(C)c(Cc2cnc(N)nc2N)cc1OC,Potency,[1],inactive
same,Potency,[2],inactive
same,Potency,[3],inactive
same,outcome,[4],inactive
same,max response,[5],5.82%
same,Potency,[6],inactive
same,Potency,[7],inactive
same,Potency,[8],inactive
same,Potency,[9],inactive
same,Potency,[10],inactive
same,Potency,[11],inactive
same,Potency,[12],inactive
same,Potency,[13],inactive
same,Potency,[14],inactive
same,Potency,[15],inactive
same,outcome,[16],inactive
same,Potency,[17],inactive
same,Potency,[18],inactive
same,Potency,[19],inactive
same,Potency,[20],inactive
Cc1c(Cl)cccc1[N+](=O)[O-],Potency,[1],inactive
same,Potency,[2],inactive
same,Potency,[3],inactive
same,outcome,[4],inactive
same,max response,[5],-7.04%
same,Potency,[6],inactive
same,Potency,[7],inactive
same,Potency,[8],inactive
same,Potency,[9],inactive
same,Potency,[10],inactive
same,Potency,[11],inactive
same,Potency,[12],inactive
same,Potency,[13],inactive
same,Potency,[14],inactive
same,Potency,[15],inactive
same,outcome,[16],inactive
same,Potency,[17],inactive
same,Potency,[18],inactive
same,Potency,[20],inactive
COc1ccc(/C(C)=C/C(=O)O)c(OC)c1,Potency,[1],inactive
same,Potency,[2],inactive
same,Potency,[3],inactive
same,outcome,[4],inactive
same,max response,[5],6.45%
same,Potency,[6],inactive
same,Potency,[7],inactive
same,Potency,[8],inactive
same,Potency,[9],inactive
same,Potency,[10],inactive
same,Potency,[11],inactive
same,Potency,[12],inactive
same,Potency,[13],inactive
same,Potency,[14],inactive
same,Potency,[15],inactive
same,outcome,[16],inactive
same,Potency,[17],inactive
same,Potency,[19],inactive
same,Potency,[20],inactive
Cc1cc(SC2=C(O)C[C@@](CCc3ccc(N)cc3)(C(C)C)OC2=O)c(C(C)(C)C)cc1CO,Potency,[1],inactive
same,Potency,[2],inactive
same,Potency,[3],inactive
same,outcome,[4],inactive
same,max response,[5],-1.78%
same,Potency,[6],inactive
same,Potency,[7],inactive
same,Potency,[8],inactive
same,Potency,[9],inactive
same,Potency,[10],inactive
same,Potency,[11],11 µM (active)
same,Potency,[12],inactive
same,Potency,[13],inactive
same,Potency,[14],inactive
same,Potency,[15],inactive
same,outcome,[16],inactive
same,Potency,[17],inactive
same,Potency,[18],inactive
same,Potency,[19],inactive
same,Potency,[20],19.5 µM (active)
O=C1OC(=O)C2CC=CCC12 (stereo not drawn),Potency,[1],inactive
same,Potency,[2],inactive
same,Potency,[3],inactive
same,outcome,[4],inactive
same,max response,[5],0.701%
same,Potency,[6],inactive
same,Potency,[7],inactive
same,Potency,[8],inactive
same,Potency,[9],inactive
same,Potency,[10],inactive
same,Potency,[11],inactive
same,Potency,[12],inactive
same,Potency,[13],inactive
same,Potency,[14],inactive
same,Potency,[15],inactive
same,outcome,[16],inactive
same,Potency,[17],inactive
same,Potency,[18],inactive
same,Potency,[19],inactive
same,Potency,[20],inactive
CC(=O)S[C@H](C(=O)N[C@H]1Cc2ccccc2[C@H]2CCC[C@@H](C(=O)O)N2C1=O)C(C)C,Potency,[1],inactive
same,Potency,[2],inactive
same,Potency,[3],inactive
same,outcome,[4],inactive
same,max response,[5],16.8%
same,Potency,[6],inactive
same,Potency,[7],inactive
same,Potency,[8],inactive
same,Potency,[9],inactive
same,Potency,[10],inactive
same,Potency,[11],inactive
same,Potency,[12],inactive
same,Potency,[13],inactive
same,Potency,[14],inactive
same,Potency,[15],inactive
same,outcome,[16],inactive
same,Potency,[17],inactive
same,Potency,[18],inactive
same,Potency,[19],inactive
same,Potency,[20],inactive
CO[C@@H]1COCC[C@@H]1N[C@@H]1CC[C@@](C(=O)N2CCc3ncc(C(F)(F)F)cc3C2)(C(C)C)C1,Potency,[1],inactive
same,Potency,[2],inactive
same,Potency,[3],17.3 µM (active)
same,outcome,[4],inactive
same,Potency,[5],17.3 µM (active)
same,Potency,[6],inactive
same,Potency,[7],inactive
same,Potency,[8],inactive
same,Potency,[9],inactive
same,Potency,[10],inactive
same,Potency,[11],inactive
same,Potency,[12],inactive
same,Potency,[13],inactive
same,Potency,[14],inactive
same,Potency,[15],inactive
same,outcome,[16],inactive
same,Potency,[17],17.3 µM (active)
same,Potency,[18],15.4 µM (active)
same,Potency,[19],inactive
same,Potency,[20],inactive
CC1(C)CC(=O)CC(C)(C)N1,Potency,[1],inactive
same,Potency,[2],inactive
same,Potency,[3],inactive
same,outcome,[4],inactive
same,max response,[5],0.817%
same,Potency,[6],inactive
same,Potency,[7],inactive
same,Potency,[8],inactive
same,Potency,[9],inactive
same,Potency,[10],inactive
same,Potency,[11],inactive
same,Potency,[12],inactive
same,Potency,[13],inactive
same,Potency,[14],inactive
same,Potency,[15],inactive
same,outcome,[16],inactive
same,Potency,[17],inactive
same,Potency,[18],inactive
same,Potency,[19],inactive
same,Potency,[20],inactive
O=C(O)c1ccncc1,Potency,[1],inactive
same,Potency,[2],inactive
same,Potency,[3],inactive
same,outcome,[4],inactive
same,max response,[5],9.67%
same,Potency,[6],inactive
same,Potency,[7],inactive
same,Potency,[8],inactive
same,Potency,[9],inactive
same,Potency,[10],inactive
same,Potency,[11],inactive
same,Potency,[12],inactive
same,Potency,[13],inactive
same,Potency,[14],inactive
same,Potency,[15],inactive
same,outcome,[16],inactive
same,Potency,[17],inactive
same,Potency,[18],inactive
same,Potency,[19],inactive
same,Potency,[20],inactive
